Screening results from PubChem BioAssay.
The list is not random: actives were taken first. Their share in the collection is about 0.78%.
BLM helicase inh = Bloom syndrome helicase (human) inhibition | AID 2528 | P54132 | 350,000 compounds, 0.2% hits | recombinant BLM DNA unwinding, fluorescence dequenching | Potency, µM (highest dose often 56.1 µM), for inactives: at the top dose activity change, negative = inhibition, hits mostly inhibitors;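 also: plate controls were vehicle for no effect and no enzyme for full effect; nearly all actives have a fitted effect of over 35% in size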
L3MBTL1 inh = blocks human L3MBTL1. AlphaScreen L3MBTL1–H3K9me1 peptide binding. Potency, µM (doses to about 57.1 µM), for the others: at the highest dose activity, negative = inhibition, actives largely listed as inhibitors. 230,000 compounds, 0.66% hits. AID 485360; also: nearly all actives have a fitted effect of over 60% in size
Target sequence (Q9Y468 whole entry, looked up): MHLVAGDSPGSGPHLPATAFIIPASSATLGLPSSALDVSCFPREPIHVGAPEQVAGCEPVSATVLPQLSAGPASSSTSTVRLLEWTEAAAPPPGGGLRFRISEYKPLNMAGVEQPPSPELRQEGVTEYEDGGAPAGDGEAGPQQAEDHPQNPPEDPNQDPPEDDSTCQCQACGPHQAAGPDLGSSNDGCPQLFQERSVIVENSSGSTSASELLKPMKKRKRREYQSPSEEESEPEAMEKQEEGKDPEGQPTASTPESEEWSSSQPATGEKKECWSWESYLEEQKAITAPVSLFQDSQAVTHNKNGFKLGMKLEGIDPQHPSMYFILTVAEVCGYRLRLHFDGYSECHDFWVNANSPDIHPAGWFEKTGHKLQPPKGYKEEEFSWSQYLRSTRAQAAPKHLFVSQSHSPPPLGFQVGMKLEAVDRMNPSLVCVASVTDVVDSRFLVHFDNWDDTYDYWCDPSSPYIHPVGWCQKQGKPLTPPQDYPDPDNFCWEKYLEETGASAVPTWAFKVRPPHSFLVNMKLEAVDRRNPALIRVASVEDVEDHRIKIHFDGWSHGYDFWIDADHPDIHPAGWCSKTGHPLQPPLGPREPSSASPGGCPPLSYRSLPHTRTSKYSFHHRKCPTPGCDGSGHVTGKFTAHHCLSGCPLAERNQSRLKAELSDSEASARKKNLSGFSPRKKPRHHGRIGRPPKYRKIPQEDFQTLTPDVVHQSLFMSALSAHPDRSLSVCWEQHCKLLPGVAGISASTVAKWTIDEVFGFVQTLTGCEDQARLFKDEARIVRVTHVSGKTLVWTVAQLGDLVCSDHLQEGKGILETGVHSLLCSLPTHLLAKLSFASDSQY
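Displacement of a biotinylated histone H3(1-15) peptide monomethylated at Lys9 (75 nM) from L3MBTL1 (50 nM) was measured by AlphaScreen after a 30 min room-temperature compound incubation; cefsulodin titration served as intraplate control.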
RECQ1 helicase = RECQ1 (human) helicase inhibition; P46063; RECQ1 DNA unwinding, red fluorescence kinetic read; Potency, µM (doses to about 57.3 µM), for the others: at the top dose activity, negative = inhibition, hits mostly inhibitors; 240,000 compounds, 0.54% hits;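 also: plate controls were vehicle for no effect and no enzyme for full effect; nearly all actives have a fitted effect of over 30% in size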
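RECQ1T1 50 nM; forked duplex (20 bp + 30-nt ss tails) 200 nM, ATP 2 mM final; pH 8.0, 2 mM MgCl2, 2.5 ug/ml poly(dI-dC); 15 min compound preincubation; discontinuous kinetic read over 2 h at RT.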
APE1 inh-1 = inhibitors of human APE1 endonuclease | Potency, µM (series often up to 65.8 µM), inactives show at the highest dose activity change, negative = inhibition, actives largely listed as inhibitors | P27695 | 350,000 compounds, 0.35% hits | recombinant APE1, TAMRA/BHQ-2 abasic DNA cleavage fluorescence;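 also: plate controls were vehicle for no effect and reference inhibitor for full effect; nearly all actives have a fitted effect of over 55% in size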
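Incision of a quenched TAMRA/BHQ-2 THF abasic-site duplex (50 nM) by 0.75 nM APE1, after 15 min compound preincubation, measured as fluorescence increase over three 60 s reads. Values normalized to buffer, DMSO and NSC13755 control wells.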
APE1 dye cs = counter-screen for APE1 inhibitors: DNA dye displacement; shares compounds with APE1 inh-1; DNA fluorescent dye displacement counterscreen, fluorescence; Potency, µM (highest dose often 28.5 µM), for inactives: at the highest dose activity change, negative = inhibition, hits mostly inhibitors; 480 compounds, 7% hits; AID 2564;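 also: loss of thiazole orange fluorescence as the dye is displaced from duplex DNA; 0% = ThO with dsDNA and no compound and -100% = ThO without dsDNA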
EndoIV counter = Endo IV (E. coli) inhibition counter-screen; 560 compounds, 4% hits; AID 2565; E. coli Endo IV, fluorogenic AP-site DNA cleavage; Potency, µM (highest dose often 27.1 µM), for inactives: at the highest dose activity change, negative = inhibition, hits mostly inhibitors; shares compounds with APE1 inh-1;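 also: plate controls were uninhibited enzyme wells for no effect and no enzyme buffer wells for full effect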
APE1 inh-2 = APE1 (human) endonuclease inhibition, confirmation. shares compounds with APE1 inh-1. purified APE1, fluorogenic abasic-site DNA cleavage. Potency, µM (doses to about 57.1 µM), for inactives: top-dose activity change, negative = inhibition, usual class: inhibitors. 750 compounds, 44% hits; also: nearly all actives have a fitted effect of over 30% in size
APE1 FP = APE1 (human) DNA binding inhibition, fluorescence polarization. 480 compounds, 7% hits. AID 2573. shares compounds with APE1 inh-1. Potency, µM (series often up to 28.5 µM), for the others: top-dose activity, negative = inhibition, hits mostly inhibitors. APE1 binding to TAMRA-labelled double-stranded DNA, fluorescence polarization displacement
Numbers without * were called inactive; i = inactive; ? = inconclusive; nt = not tested or not shown; ! = not active in a repeat; [ ] = dose if it differs, or a comment. Calls follow the shape of the dose curve; as a rule, active = well fitted curve in the direction sought with a large enough effect; inconclusive = small, poorly fitted or top-dose-only effect, or another doubt; inactive = no such curve, though single readings can be large; an effect the other way counts as inactive or inconclusive. Unless noted, % is scaled to controls: 0 for no effect and ±100 for the full control effect; potency is read from the fitted curve at half-maximal effect.

SMILES	BLM helicase inh	L3MBTL1 inh	RECQ1 helicase	APE1 inh-1	APE1 dye cs	EndoIV counter	APE1 inh-2	APE1 FP
COc1ccc2c(c1)c(=O)oc1cc(OCC(=O)NC3CCCCC3)ccc12	-14%	?	-13%	11µM*	-11%	-2%	5.6µM*	-29%
O=C1c2ccc(O)c(O)c2C(=O)c2c(O)ccc(O)c21	-27%	nt	32µM*	3.2µM*	nt	14µM*	4µM*	nt
Cn1c(Cn2nnc3ccccc32)nnc1SCC(=O)N1c2ccccc2CCc2ccccc21	-3%	3%	-2%	?	nt	nt	nt	nt
CCNc1ccc2noc3c2c1C(=O)c1ccccc1-3	25µM*	?	3.5µM*	3.2µM*	i	13µM*	14µM*	0.79µM*
CC1=C[C@@H](O)CC(C)(C)[C@@H]1/C=C/C(C)=C/C=C/C(C)=C/C=C/C=C(C)/C=C/C=C(C)/C=C/C1=C(C)C[C@H](O)CC1(C)C	-6%	nt	nt	nt	nt	nt	nt	nt
Cc1ccc(C(=O)O)cc1-n1c(C)cc(C=O)c1C	-4%	?	i	?	nt	nt	?	nt
CCOC(=O)CCCCC1=CC2=CC(=O)C(C)(O)C(=O)C2=CO1 (configuration not stated)	-2%[12.4 µM]	nt	i[11.5 µM]	3%[12.4 µM]	nt	nt	nt	nt
C=CC1=C(C(=O)O)N2C(=O)[C@@H](NC(=O)/C(=N\OCC(=O)O)c3csc(N)n3)[C@@H]2SC1	-3%[21.4 µM]	nt	-2%[25.9 µM]	nt	-4%	25%	13µM*	2%
COC(=O)c1nnc(N[C@@H](Cc2c[nH]c3ccccc23)C(=O)OC)nc1C(=O)OC	-14%	nt	2%	0%	nt	nt	nt	nt
O=C(OC1Cc2c(O)cc(O)cc2OC1c1cc(O)c(O)c(O)c1-c1c(C2Oc3cc(O)cc(O)c3CC2O)cc(O)c(O)c1O)c1cc(O)c(O)c(O)c1 (configuration not stated)	6.3µM*	nt	2.5µM*	0.1µM*	nt	-20%[57.1 µM]	0.18µM*	nt
Cc1sc2ncnc(SCC(=O)NC(=O)NCc3ccco3)c2c1C	-27%	?	?	28µM*	15%	-1%	?	20%
Cc1ccc2c(c1)nc(SCC(O)c1ccc(Br)cc1)n2C (configuration not stated)	-3%	nt	nt	nt	nt	nt	nt	nt
Cc1c(Br)c(O)c(Br)c2sc(=O)oc12	-15%	35µM*	22µM*	?	4%	16%	-7%[24.4 µM]	1%
CC(=O)Oc1cc(-c2coc3cc(OC(C)=O)c(OC(C)=O)c(OC(C)=O)c3c2=O)cc(OC(C)=O)c1OC(C)=O	11µM*	nt	1µM*	0.32µM*	nt	21%[57.1 µM]	1.1µM*	nt
O=C1CCCC(O)=C1N=Nc1cccc(C(=O)O)c1	-2%	8.9µM*	32µM*	10µM*	0%	79%	13µM*	-14%
CCCCOc1ccc(CNC(=O)c2cccc(NC(=O)N3CCSc4ncccc43)c2)cc1	-3%	nt	nt	nt	nt	nt	nt	nt
O=C1C=CC(=O)c2c(O)c(Cl)c(Cl)c(O)c21	?	nt	-7%	-7%	nt	nt	nt	nt
COc1ccccc1Nc1nn2c(=O)c3ccc(C(=O)NCCc4ccccc4)cc3nc2s1	-19%	nt	nt	nt	nt	nt	nt	nt
O=C(CSc1nc(NS(=O)(=O)c2ccccc2)cc(=O)[nH]1)Nc1ccc(F)cc1	?	?	?	?	nt	nt	-8%	nt
C[C@@H](NC(=O)c1nc[nH]c1C(=O)N[C@@H](Cc1ccccc1)C(=O)OCc1ccccc1)c1ccccc1	-15%	-16%	-26%	-2%	nt	nt	nt	nt
N#Cc1c(SCC(=O)Nc2nccs2)sc2c(O)cc(=O)[nH]c12	-30%	nt	nt	12%	nt	nt	nt	nt
CCOc1ccc(C(=O)NCc2ccccn2)cc1	2%	0%	-1%	2%	nt	nt	nt	nt
CC1=C(/C=C/C(C)=C/C=C/C(C)=C/C(=O)O)C(C)(C)CCC1O (configuration not stated)	nt	nt	-10%	6%	nt	nt	nt	nt
OCC1OC([S-])[C@H](O)C(O)C1O.[Au+] (some centres not stated)	?	nt	-4%	nt	nt	11%[57.1 µM]	13µM*	nt
Cc1c(C(=O)O)c(O)cc2c1C(=O)c1c(O)c([C@H]3O[C@H](CO)[C@@H](O)[C@H](O)[C@H]3O)c(O)c(O)c1C2=O	-11%	nt	32µM*!	10µM*!	?	-118%[57.1 µM]	3.2µM*	?
SMILES	BLM helicase inh	L3MBTL1 inh	RECQ1 helicase	APE1 inh-1	APE1 dye cs	EndoIV counter	APE1 inh-2	APE1 FP
O=C1CC(c2ccc(O)c(O)c2)Oc2cc(O)cc(O)c21 (configuration not stated)	4%	nt	?	13µM*	-8%	30%	?	6%
OC1OC[C@@H](O)[C@@H](O)[C@@H]1O (some centres not stated)	-1%	nt	-19%	10%	nt	nt	nt	nt
O=C1c2cccc3c(Cl)ccc(c23)C(=O)N1O	-1%	-3%	-5%	?	-5%	-2%	-18%[24.4 µM]	-102%
CCCC(=O)NC(c1ccco1)c1cc([N+](=O)[O-])c2cccnc2c1O (configuration not stated)	-26%	nt	-9%	2%	nt	nt	nt	nt
NN1C(=O)/C(=C\c2ccco2)SC1=S	?	25µM*	?	14µM*	-11%	4%	?	1%
CC(C)(C)NC(=O)c1cc(F)c(F)cc1Cl	-14%	nt	i	7.1µM*	-8%	4%	?	-6%
Cc1cc(C)c(C#N)c(SCC(=O)c2cccs2)n1	-12%	nt	i	?	nt	nt	-23%	nt
CCCCCC/C=C\CCCCCCCc1cccc(O)c1C(=O)O	3%	nt	-2%	3%	nt	nt	nt	nt
COc1ccc(C2=Nn3c(nnc3-c3ccc(OC)c(OC)c3)SC2)cc1OC	-9%	nt	i	?	nt	nt	nt	nt
CC1=CCC2C(=O)N(C(C)c3ccccc3)C(=O)C2C1 (configuration not stated)	0%	nt	-14%	9%	nt	nt	nt	nt
CC(C)(C)c1ccccc1NC(=O)Cn1cnc2cc([N+](=O)[O-])ccc2c1=O	-3%	19%	-1%	-5%	nt	nt	nt	nt
CCCCCCCCCCCCCCCCn1cc[n+](Cc2ccccc2)c1C	?	nt	-24%	?	nt	nt	nt	nt
C=C1C=C(C(F)F)n2ncc(C(=O)NCc3ccccc3Cl)c2N1	nt	nt	nt	40%	nt	nt	nt	nt
CCn1c(SCC(=O)NCc2ccco2)nnc1-c1cccs1	-20%	0%[11.4 µM]	-5%	35µM*	?	-2%	?	-14%
CCC[C@@H]1CC2=CC(=O)CC[C@]2(C)[C@H]2CC[C@@]3(C)[C@@H](CC[C@@]34CCC(=O)O4)[C@H]12	2%	nt	-14%	-3%	nt	nt	nt	nt
O=c1ccn(CCc2c[nH]c3ccccc23)c2c1CCCC2	8%	?	-2%	0.079µM*	-5%	-5%	-7%[24.4 µM]	4%
COC(=O)C(Oc1ccc2c(-c3ccc(OC)cc3)cc(=O)oc2c1)c1ccccc1 (configuration not stated)	-3%	-7%	-17%	-6%	nt	nt	nt	nt
